Shown are actives, neighbours in structure and some others; about 0.84% of the full set was active somewhere.
DTT redox prof – compounds producing H2O2 with reducing agent – biochemical, NIH compound library profiling, artefact control for MLSCN library redox annotation, primary screen; DTT-dependent redox cycling H2O2, phenol red/HRP absorbance; 100% = 100 µM peroxide control, 0% = buffer; activation, % at 10 µM; 0.03% of 200,000 active; AID 878;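 active = activation of at least 50% relative to the plate's high and low controls in the primary single-dose screen; inactive = activation below 50%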;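 note: compound incubated with DTT at 0.8 mM final as the reducing agent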
S1P3 antag – blocks the human S1P3 receptor; Q99500; CHO S1P3 NFAT-BLA reporter, FRET fluorescence, antagonist mode; inhibition, % at 4.98 µM; 0.27% of 170,000 active;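 active = inhibition above the plate cutoff, the mean inhibition of test wells on that plate plus 3 SD, cut at about 28% in these data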;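 note: cells challenged with S1P at its EC80 of 0.8 µM; blue over green emission ratio from cleaved BLA substrate after 4 h stimulation; 0% = S1P-stimulated wells and 100% = unstimulated DMSO-only wells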
Target sequence (Q99500 whole entry, looked up): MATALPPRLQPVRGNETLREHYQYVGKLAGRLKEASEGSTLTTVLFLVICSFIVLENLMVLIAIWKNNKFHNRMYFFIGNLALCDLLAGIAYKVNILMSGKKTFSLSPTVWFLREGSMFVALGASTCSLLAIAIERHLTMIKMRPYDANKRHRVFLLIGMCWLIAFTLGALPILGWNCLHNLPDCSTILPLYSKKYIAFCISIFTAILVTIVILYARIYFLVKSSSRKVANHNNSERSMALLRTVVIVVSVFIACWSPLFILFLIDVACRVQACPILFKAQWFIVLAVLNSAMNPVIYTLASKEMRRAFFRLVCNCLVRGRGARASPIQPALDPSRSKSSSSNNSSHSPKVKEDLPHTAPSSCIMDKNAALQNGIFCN
G6PDH CS – inhibits Leuconostoc G6PDH, flagging false hits in G6PDH-based assays. AID 1020. Purified L. mesenteroides G6PDH, diaphorase/resazurin coupled fluorescence, 45 min. 0.12% of 200,000 active. inhibition, % at 5 µM; in the data active = inhibition above about 50%
TbHK1 inh – blocks Trypanosoma brucei hexokinase 1 activity | recombinant TbHK1, G6PDH-coupled NADH A340 | inhibition, % at 10 µM | 0.11% of 220,000 active | AID 1430;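 active = inhibition of 50% or more in the single-dose primary screen; inactive = inhibition below 50%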
p97 ATPase inh – inhibitors of human p97 ATPase; P55072; AID 1481; recombinant p97 ATPase, Kinase-Glo ATP luminescence, 3 h; 0.42% of 220,000 active; inhibition, % at 8 µM; in the data active = inhibition above about 15%;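 note: 0% = DMSO vehicle and 100% = wells lacking enzyme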
Starred values were filed as active, the others as inactive; . = no result shown.

SMILES | DTT redox prof | S1P3 antag | G6PDH CS | TbHK1 inh | p97 ATPase inh
CCOC(=O)C1=C(O)/C(=C\c2cc(C)n(-c3ccc(F)cc3)c2C)N=C1C | -0.9 | -5.0 | 4.4 | -6.5 | -2.7
COc1ccc(N2CC(C(=O)N/N=C/c3ccc(C)cc3)CC2=O)cc1 (configuration not stated) | -0.8 | -10.0 | 12.9 | 5.9 | 14.7*
CCc1ccc(S(=O)(=O)/N=C2/C=C(Sc3ncn[nH]3)C(=O)c3ccccc32)cc1 | 24.8 | -6.9 | 51.6* | 37.7 | 12.4
CC1(C(=O)NC2CCCCCCC2)CCC(=O)N1CCN1CCOCC1 (configuration not stated) | 0.1 | -20.9 | 5.0 | 5.1 | 3.4
COc1cc(CN2CCN(Cc3ccc(C)cc3)C(CCO)C2)cc(OC)c1O (configuration not stated) | 2.5 | -3.5 | 58.4* | -6.2 | 4.2
O=C(O)c1ccc(/C=N/NC(=S)NCCN2CCOCC2)cc1 | 0.6 | 0.5 | 3.3 | -22.0 | 3.7
COc1ccc(S(=O)(=O)N2CCN(c3c(C)cccc3C)CC2)cc1OC | -2.7 | -15.9 | 7.2 | -15.9 | -4.8
O=[N+]([O-])c1cc(CN2CCOCC2)c2cccnc2c1O | -1.4 | -16.9 | 54.7* | 15.8 | 5.0
COc1cccc(-n2c(SCC(=O)N3CCOCC3)nnc2-c2c[nH]c3ccccc23)c1 | -0.8 | 52.6* | -3.8 | 1.2 | 0.6
CCOc1ccc(Nc2nc(NCCN3CCOCC3)nc(OC)n2)cc1 | -0.1 | . | 12.1 | -5.0 | 14.6*
CCCNC(=O)c1noc2c1CCc1cc(OC)ccc1-2 | -0.2 | -35.2 | 3.0 | 5.3 | -6.4
CC(=O)N(C1=C(N2CCOCC2)C(=O)c2ccccc2C1=O)c1ccc(C(=O)O)cc1 | . | -1.1 | . | -6.6 | -2.5
O=C1c2oc3ccccc3c(=O)c2C(c2cccc(Br)c2)N1Cc1ccco1 (configuration not stated) | 1.4 | 11.6 | -3.8 | 0.6 | -3.3
CCOC(=O)c1cn(Cc2ccc(Cl)cc2Cl)c2cc(C)nn2c1=O | . | -0.1 | . | 2.2 | -4.0
CN(C)c1ccc(/C=C2/C(=O)N(c3ccc([N+](=O)[O-])cc3)N=C2N2CCOCC2)cc1 | -7.0 | . | 11.6 | -13.9 | 31.5*
CCS(=O)(=O)c1ccc(O)c(NC(=O)CCCC(=O)O)c1 | . | -5.6 | . | -10.4 | 8.4
Cn1c(=O)oc2cc(S(=O)(=O)N3CCC(C(=O)N4CC=C(c5ccccc5)CC4)CC3)ccc21 | -1.4 | -0.8 | 3.7 | -17.2 | -0.8
Cc1cc(C(=O)OCC(=O)NC2CCCCC2)c(C)o1 | 50.8* | . | 2.1 | 5.3 | -5.1
O=C(CSc1n[nH]c(-c2ccncc2)n1)c1ccccc1 | 1.3 | 71.8* | -8.3 | 4.7 | 7.7
CCN(CC)S(=O)(=O)c1cccc(NC(=O)c2cc(-c3cccs3)nn2-c2ccccc2)c1 | 0.8 | 1.4 | 4.5 | 21.6 | -1.4
CCn1nc(CC(=O)Nc2nnc(CC(=O)N3CCCC3)s2)c2ccccc2c1=O | -0.3 | . | 5.8 | 3.8 | 5.6
Cc1ccccc1-c1cc2c(nn1)-c1ccccc1C2=O | 0.3 | . | 53.1* | -13.2 | 3.9
COc1cc(/C=C2\SC(c3ccc(C)cc3)=NC2=O)cc(OC)c1O | 2.2 | . | -67.3 | -20.5 | 7.3
C=CC[n+]1c(-c2ccccc2)csc1NC(C)(C)C | -2.2 | -4.0 | 8.4 | 1.8 | 5.2
Cc1cc(=O)n2[nH]c(C)c(-c3ccccc3)c2n1 | 0.4 | -7.7 | 1.4 | -1.3 | -5.5
SMILES | DTT redox prof | S1P3 antag | G6PDH CS | TbHK1 inh | p97 ATPase inh
Cn1c2ccccc2c(=O)n2c(=O)c3ccccc3cc12 | -0.2 | -23.6 | 50.7* | -17.3 | 7.3
CCCCSc1nnc(-c2c[nH]c3ccccc23)n1C | -0.8 | 101.4* | 1.7 | 9.5 | -0.4
Cc1ccc(S(=O)(=O)Nc2ccc(O)c3ncccc23)cc1 | -2.9 | 1.8 | 50.2* | 2.2 | 2.1
COc1cccc(CN(Cc2ccco2)C(c2ccc(F)cc2)c2nnnn2C(C)(C)C)c1 (configuration not stated) | 3.1 | 64.3* | 18.4 | 24.7 | -4.0
CC(C)C(=O)c1ccc(O)c(O)c1 | . | -13.1 | . | -47.9 | 8.9
O=C(CCl)Nc1cn(-c2ccccc2)nc1-c1ccccc1 | -1.3 | 2.1 | -3.7 | 3.7 | 14.6*
COc1ccc(S(=O)(=O)N2CCN(C)CC2)cc1C | -1.3 | 56.0* | -0.5 | 0.2 | -2.6
Cc1ccc(S(=O)(=O)Nc2cccc3ncccc23)cc1 | . | -4.5 | . | -6.8 | 1.2
CCn1c(CNc2ccc(C)cc2)nnc1SCC(=O)NCc1ccccc1 | 2.5 | -14.8 | -2.0 | 2.1 | 0.4
CSCC[C@H](NC(=O)OC(C)(C)C)c1nnc(SCC(=O)Nc2c(C)cccc2C)o1 | 1.5 | 11.1 | 1.9 | 51.3* | 4.0

High-throughput results deposited in PubChem BioAssay by several laboratories.
